From PubChem BioAssay
Calls of active or inactive are those of the source.

What was measured:
[1] = E. coli DRC41 culture turbidity changes, primary screen, E. coli filamentation inducer project, strain DRC41, OD650, 48 h (AID 1152);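 further: E. coli MC1000 strain DRC41 lacking acrAB efflux pump and sulA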; conditions: E. coli DRC41 (acrAB sulA), higher = more signal, called active from +8 up or from −8 down
[2] = small-molecule binders of probe aLefty1, primary screen, biochemical, small-molecule microarray, 635/667 nm fluorescence (AID 1153); conditions: higher = more signal;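 further: score merges spot fluorescence with signal-to-noise ratio from the scanned slide images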
[3] = PSAC antagonists in infected red cells, primary screen, cell-based, P. falciparum Indochina, OD700, 1 h (AID 1154); conditions: P. falciparum Indochina infected RBC osmotic lysis, higher = more signal, called active from +8 up or from −8 down
[4] = PSAC antagonists in infected red cells, primary screen, cell-based, P. falciparum Indochina, OD700, 2 h (AID 1155);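 further: lysis reports solute entry through the parasite surface anion channel PSAC; channel blockers reduce lysis of infected cells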; conditions: P. falciparum Indochina infected erythrocytes, osmotic lysis OD700; higher = more signal, called active from +8 up or from −8 down
[5] = osmotic lysis modulators in infected erythrocytes, primary screen, PSAC antagonist project, cell-based, P. falciparum Indochina, OD700, 3 h (AID 1156); conditions: higher = more signal, called active from +8 up or from −8 down
[6] = PSAC antagonists in infected red cells, primary screen, cell-based, P. falciparum Indochina, OD700, 18 h (AID 1157); conditions: P. falciparum Indochina infected erythrocytes, osmotic lysis OD700, 18 h; higher = more signal, called active from +8 up or from −8 down
[7] = modulators of S6 phosphorylation in cells, primary screen, cell-based, A549, cytoblot, luminescence, serum-stimulated (AID 1158); conditions: A549 phospho-S6 cytoblot, 5 h, higher = more signal;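 further: serum-stimulated A549 lung adenocarcinoma cells; signal is phosphorylated S6 detected by cytoblot immunostaining with HRP secondary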
[8] = biological target: NADPH oxidase 2 (Homo sapiens) (UniProt P04839); assay: NOX2-dependent H2O2 signal modulators, primary screen, NOX inhibitor project, cell-based, HEK293-NOX2, PMA-stimulated, Amplex Red fluorescence (AID 1159); conditions: 45 min, higher = more signal, called active from +8 up or from −8 down; further: test concentration not given here
[9] = biological target: NADPH oxidase 4 (Homo sapiens) (UniProt Q9NPH5); assay: NOX4-dependent H2O2 signal modulators, primary screen, NOX inhibitor project, cell-based, HEK293-NOX4, tetracycline-induced, Amplex Red fluorescence (AID 1160); conditions: 45 min, higher = more signal, called active from +8 up or from −8 down
[10] = biological target: NADPH oxidase 5 (Homo sapiens) (UniProt Q96PH1); assay: NOX5-dependent H2O2 signal modulators, primary screen, NOX inhibitor project, cell-based, HEK293-NOX5, Amplex Red fluorescence (AID 1161); conditions: HEK293-NOX5, ionomycin, 45 min, higher = more signal
[11] = A549 cell viability effects, profiling panel, calcein-AM fluorescence, 48 h, basal (AID 1162); conditions: higher = more signal; further: test concentration not given here
[12] = adipocyte viability effects, profiling panel, cell-based, 3T3-L1 adipocytes, calcein-AM fluorescence, 48 h, basal (AID 1163); conditions: 3T3-L1 adipocytes viability, higher = more signal; further: test concentration not given here
[13] = HepG2 cell viability effects, profiling panel, calcein-AM fluorescence, 48 h, basal (AID 1164); conditions: higher = more signal; further: test concentration not given here
[14] = MM1S cell viability effects, profiling panel, calcein-AM fluorescence, 48 h, basal (AID 1165); conditions: higher = more signal;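 further: viability of MM1S multiple myeloma cells under basal unstimulated conditions; test concentration not given here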
[15] = basal RPMI8226 viability, no added stimulus, profiling panel, cell-based, calcein-AM fluorescence, 48 h, PK04 Diversity Set (AID 1166); conditions: RPMI8226 myeloma viability, higher = more signal;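 further: cells grown under basal conditions without added stimulus; test concentration not given here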
[16] = basal HepG2 mitochondrial membrane potential changes, profiling panel, cell-based, JC-1 fluorescence, 24 h, 100 nL compound (AID 1167); conditions: higher = more signal; further: test concentration not given here
[17] = basal 3T3-L1 adipocyte mitochondrial potential changes, profiling panel, cell-based, JC-1 fluorescence, 3T3-L1 adipocytes, 24 h, 100 nL compound (AID 1168); conditions: JC-1 mitochondrial fluorescence, higher = more signal, called active from +8 up or from −8 down; further: test concentration not given here
[18] = basal RPMI8226 mitochondrial membrane potential changes, profiling panel, cell-based, JC-1 fluorescence, 24 h, 100 nL compound (AID 1169); conditions: RPMI8226 myeloma, JC-1 mitochondrial potential fluorescence, higher = more signal; further: test concentration not given here
[19] = basal MM1S mitochondrial membrane potential changes, profiling panel, cell-based, JC-1 fluorescence, 24 h, 100 nL compound (AID 1170); conditions: higher = more signal; further: test concentration not given here
[20] = A549 lung cancer cell viability effects, profiling panel, resazurin fluorescence, 24 h, PK04 Diversity Set (AID 1171); conditions: higher = more signal, called active from +8 up or from −8 down; further: test concentration not given here

NADPH oxidase 2 (Homo sapiens), sequence (P04839 whole entry, looked up): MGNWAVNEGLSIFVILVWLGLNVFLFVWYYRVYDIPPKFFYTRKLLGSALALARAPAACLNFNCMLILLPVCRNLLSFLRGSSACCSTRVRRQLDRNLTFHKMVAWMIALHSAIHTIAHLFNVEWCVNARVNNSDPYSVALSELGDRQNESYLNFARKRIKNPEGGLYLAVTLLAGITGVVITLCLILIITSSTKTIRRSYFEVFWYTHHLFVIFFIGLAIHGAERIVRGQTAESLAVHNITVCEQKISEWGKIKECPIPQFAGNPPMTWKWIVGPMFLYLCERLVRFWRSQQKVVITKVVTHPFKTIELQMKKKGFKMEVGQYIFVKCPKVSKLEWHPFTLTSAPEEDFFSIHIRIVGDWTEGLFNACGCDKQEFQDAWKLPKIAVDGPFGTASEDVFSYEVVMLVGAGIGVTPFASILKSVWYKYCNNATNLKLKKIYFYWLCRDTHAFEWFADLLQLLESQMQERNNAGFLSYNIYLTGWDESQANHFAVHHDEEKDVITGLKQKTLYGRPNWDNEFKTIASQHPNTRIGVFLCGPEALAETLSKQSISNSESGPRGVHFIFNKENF
NADPH oxidase 4 (Homo sapiens), sequence (Q9NPH5 whole entry, looked up): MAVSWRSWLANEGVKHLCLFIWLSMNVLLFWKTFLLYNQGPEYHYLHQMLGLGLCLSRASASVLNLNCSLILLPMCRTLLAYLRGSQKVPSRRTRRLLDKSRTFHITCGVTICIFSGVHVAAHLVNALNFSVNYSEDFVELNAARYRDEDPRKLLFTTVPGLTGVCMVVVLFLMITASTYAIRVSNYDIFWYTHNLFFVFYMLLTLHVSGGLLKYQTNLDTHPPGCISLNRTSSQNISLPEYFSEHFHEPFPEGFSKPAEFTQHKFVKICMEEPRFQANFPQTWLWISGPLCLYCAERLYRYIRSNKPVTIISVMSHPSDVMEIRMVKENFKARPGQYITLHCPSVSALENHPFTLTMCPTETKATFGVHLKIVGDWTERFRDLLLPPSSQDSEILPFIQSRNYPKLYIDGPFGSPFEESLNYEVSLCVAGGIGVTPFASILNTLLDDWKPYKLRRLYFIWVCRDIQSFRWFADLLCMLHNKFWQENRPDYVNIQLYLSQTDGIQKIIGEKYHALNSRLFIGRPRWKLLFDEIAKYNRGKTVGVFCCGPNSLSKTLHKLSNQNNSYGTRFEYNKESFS
NADPH oxidase 5 (Homo sapiens), sequence (Q96PH1 whole entry, looked up): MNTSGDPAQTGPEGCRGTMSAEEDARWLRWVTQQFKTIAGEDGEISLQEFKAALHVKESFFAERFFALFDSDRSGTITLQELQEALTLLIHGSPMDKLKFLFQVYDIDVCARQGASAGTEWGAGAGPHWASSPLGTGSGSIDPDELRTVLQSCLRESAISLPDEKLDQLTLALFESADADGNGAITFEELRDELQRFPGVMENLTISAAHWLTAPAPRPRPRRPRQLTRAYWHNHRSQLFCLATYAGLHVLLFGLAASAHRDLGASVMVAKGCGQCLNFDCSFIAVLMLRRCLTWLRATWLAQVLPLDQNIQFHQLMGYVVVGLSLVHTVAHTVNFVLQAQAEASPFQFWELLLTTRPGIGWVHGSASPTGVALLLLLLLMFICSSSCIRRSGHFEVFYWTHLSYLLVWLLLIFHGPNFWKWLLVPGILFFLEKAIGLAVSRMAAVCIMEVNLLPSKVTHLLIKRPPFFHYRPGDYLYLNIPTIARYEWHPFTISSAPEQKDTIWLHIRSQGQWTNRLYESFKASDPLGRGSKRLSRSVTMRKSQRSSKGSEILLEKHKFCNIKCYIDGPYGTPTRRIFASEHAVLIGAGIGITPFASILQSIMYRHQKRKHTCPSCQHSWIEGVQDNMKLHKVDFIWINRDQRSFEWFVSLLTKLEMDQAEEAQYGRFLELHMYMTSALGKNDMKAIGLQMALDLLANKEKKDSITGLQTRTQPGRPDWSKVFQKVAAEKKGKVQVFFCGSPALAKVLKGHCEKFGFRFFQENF

SMILES	z-score [1]	composite z-score [2]	z-score [3]	z-score [4]	z-score [5]	z-score [6]	z-score [7]	z-score [8]	z-score [9]	z-score [10]	z-score [11]	z-score [12]	z-score [13]	z-score [14]	z-score [15]	z-score [16]	z-score [17]	z-score [18]	z-score [19]	z-score [20]
CC(=O)Nc1cc(Br)ccc1C(=O)NCc1ccccc1	-0.813 (inactive)	-0.0929	3.88 (inactive)	0.423 (inactive)	0.0319 (inactive)	0.229 (inactive)	-0.283	-0.714 (inactive)	-0.427 (inactive)	-0.393	-0.196	0.814	-0.0731	-0.0267	0.0237	-0.56	-0.907 (inactive)	0.782	1.25	0.14 (inactive)
CCCCC(=C=CC[C@@H](O)c1cccc(OCCO)c1)C[C@@H](O)c1ccccn1	0.158 (inactive)	-0.147	14 (active)	1.33 (inactive)	0.375 (inactive)	0.504 (inactive)	-0.0848	-1.68 (inactive)	-0.544 (inactive)	-1.46	-0.0385	0.317	0.175	0.225	0.427	-0.667	0.316 (inactive)	0.907	-0.578	0.764 (inactive)
O=C(CS)NCCCCCNC(=O)[C@H]1C[C@H]2C(=O)NCC(=O)N2[C@H]1c1ccc(O)cc1	1.43 (inactive)	-0.479	0.279 (inactive)	-0.723 (inactive)	-0.813 (inactive)	-2.32 (inactive)	-0.0935	-0.297 (inactive)	0.243 (inactive)	1.16	0.67	0.537	-0.815	0.0607	-0.261	-0.557	0.185 (inactive)	0.415	-0.167	0.847 (inactive)
COc1cc2c(cc1O)C=[N+](Cc1cc3c(cc1Br)OCO3)CC2	-0.167 (inactive)	-0.237	3 (inactive)	0.472 (inactive)	2.26 (inactive)	0.154 (inactive)	-0.273	-3.59 (inactive)	-2.72 (inactive)	-3.37	-0.103	0.626	-0.958	0.343	-0.109	-0.375	-0.935 (inactive)	0.108	-0.374	-0.698 (inactive)
C=CCNC(=O)[C@@H]1[C@H]2C(=O)O[C@H](c3ccccc3)[C@H](c3ccccc3)N2[C@H](c2ccc(OCCO)cc2)[C@@]12C(=O)N(C(=O)OCCOC)c1ccc(C#CCNC(N)=O)cc12	1.43 (inactive)	0.284	4.2 (inactive)	0.921 (inactive)	1.47 (inactive)	0.514 (inactive)	0.472	0.827 (inactive)	-0.213 (inactive)	0.0624	-0.0901	0.488	0.219	0.911	-1.6	-0.734	0.648 (inactive)	-0.888	0.679	-0.271 (inactive)
CC(=O)NCCCC[C@@H]1NC(=O)[C@H]2C[C@@H](C(=O)NCCCCCNC(=O)CS)[C@@H](c3ccc(O)cc3)N2C1=O	-0.0078 (inactive)	-0.12	1.94 (inactive)	0.811 (inactive)	-0.952 (inactive)	0.425 (inactive)	-0.591	0.772 (inactive)	-2.06 (inactive)	-0.294	0.489	0.102	0.0041	-1.41	0.102	0.231	-0.729 (inactive)	0.698	0.612	-0.187 (inactive)
NCCCCCNC(=O)[C@H]1C[C@H]2C(=O)N3CCC[C@H]3C(=O)N2[C@H]1c1ccc(O)cc1	-0.607 (inactive)	1.17	0.888 (inactive)	0.0655 (inactive)	-1.9 (inactive)	0.0061 (inactive)	-0.604	0.0724 (inactive)	0.719 (inactive)	-0.182	-0.246	0.339	-0.0476	-1.11	-0.177	-0.0181	0.0417 (inactive)	-0.398	0.286	-0.166 (inactive)
Cc1ccc(S[C@]2(C(=O)O)CC(=O)N(Cc3ccccc3C(F)(F)F)[C@@H]2c2ccc(CO)cc2I)cc1	-1.17 (inactive)	0.737	6.52 (inactive)	0.427 (inactive)	0.591 (inactive)	0.402 (inactive)	0.0721	1.63 (inactive)	-1.72 (inactive)	1.12	0.0342	-0.217	-0.742	-3.22	-1.5	-1.06	-0.438 (inactive)	-0.275	-1.48	0.834 (inactive)
C=CC[C@@]1(C(=O)N2CCCCC2)N=C(c2ccc(OCCCO)cc2)O[C@@H]1c1ccccc1CN=[N+]=[N-]	0.279 (inactive)	0.393	26 (active)	16 (active)	2.79 (inactive)	1.04 (inactive)	1.32	-0.935 (inactive)	1.43 (inactive)	1.05	-0.933	0.952	0.192	-1.09	-3.66	1.47	-0.307 (inactive)	-1.01	-0.18	-1.5 (inactive)
